Experimental data as given in the emibetuzumab library of Makowski et al. (2022).
The other results are listed elsewhere or left out. The true hit rate is not given.

B1: VH:VL chains; a variant is named by its letters at X, in order (parent)
chain 1: QVQLVQSGAEVKKPGASVKVSCKASGYTFTDYXMHWVRQAPGQGLEWMGXVNPNXXXTTYNQKFEGRVTMTTDTSTSTAYMELRSLRSDDTAVYYCARXNXLDXWGQGTTVTVSS
chain 2: DIQMTQSPSSLSASVGDRVTITCSVSSSVSSIYLHWYQQKPGKAPKLLIYSTSNLASGVPSRFSGSGSGTDFTLTISSLQPEDFATYYCQVYSGYPLTFGGGTKVEIK

Variants of: B1
Assay: yeast display scFab, FACS + sequencing
Conditions: with MET
In short: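 A yeast surface library of scFab variants carrying heavy-chain CDR mutations went through two magnetic enrichment rounds on Protein A beads coated with HGFR-Fc, then FACS. For sorting, cells were labelled for 3 h at room temperature with 1 nM HGFR-Fc and anti-Myc in PBSB containing 1% milk, and the top 50% of antigen-positive cells were gated. Input and round-3 sorted populations were deep sequenced in two replicates. A sequence was called an antigen binder if it appeared in both antigen-positive samples and a non-binder if it appeared only in the input.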
For VEGTSDVV, the antigen binding call was “no binding”. In the case of DTTGSAVA, the antigen binding call is reported as “no binding”. For YKGEADGA, the antigen binding call was “no binding”. For YTGATAGA, the antigen binding call was “no binding”. YKGGGAGA was tested, and the antigen binding call was “binds”. YEGGGDGA was tested, and the antigen binding call was “no binding”. YKGGGYGA was tested, and the antigen binding call was “binds”. With VKGGGYGA the antigen binding call was “no binding”. YKGGSAGA was tested, and the antigen binding call was “binds”. For FKGGGFGA, the antigen binding call was “no binding”. In the case of VKGGGFGA, the antigen binding call is reported as “no binding”. For YRTRGSGF, the antigen binding call was “binds”. With YRRRGAWF the antigen binding call was “binds”. In the case of YRRRGSGF, the antigen binding call is reported as “binds”. With YRRRGAGF the antigen binding call was “binds”. FTKASYVY was tested, and the antigen binding call was “no binding”. In the case of VEARGDWV, the antigen binding call is reported as “no binding”. With STRKSYAA the antigen binding call was “no binding”. STKAASWV was tested, and the antigen binding call was “no binding”. In the case of YRERGALA, the antigen binding call is reported as “binds”. In the case of VTGGDALA, the antigen binding call is reported as “no binding”. With FTGGDALA the antigen binding call was “binds”. For YRERNAAA, the antigen binding call was “no binding”. FRERGALA was tested, and the antigen binding call was “binds”. For FRERGYGA, the antigen binding call was “no binding”. For FRERGDGA, the antigen binding call was “no binding”. STGTGALA was tested, and the antigen binding call was “no binding”. YRERGAAA was tested, and the antigen binding call was “binds”. In the case of SGRGNSVD, the antigen binding call is reported as “no binding”. With VEEEGDVA the antigen binding call was “no binding”. For STEEGDWV, the antigen binding call was “no binding”. In the case of AEGTNAGD, the antigen binding call is reported as “no binding”. For VETGNDAV, the antigen binding call was “no binding”. For YRERGSAA, the antigen binding call was “binds”. For FRERNAAA, the antigen binding call was “no binding”. For FRGRGALA, the antigen binding call was “binds”. FRERGAAA was tested, and the antigen binding call was “binds”. For FEEGTDWY, the antigen binding call was “no binding”. For DGGKNDAV, the antigen binding call was “no binding”. In the case of YAAGSFGY, the antigen binding call is reported as “no binding”. For YGETGFGS, the antigen binding call was “no binding”. With YRAGGAGY the antigen binding call was “binds”. SRARDFGY was tested, and the antigen binding call was “no binding”. YRARSFGS was tested, and the antigen binding call was “binds”. In the case of YRARSFGD, the antigen binding call is reported as “no binding”. For YRAGGFGY, the antigen binding call was “binds”. DRAGDAGY was tested, and the antigen binding call was “no binding”. YRAGGFGS was tested, and the antigen binding call was “binds”. With SEARSSGF the antigen binding call was “no binding”. In the case of YATEAFSD, the antigen binding call is reported as “no binding”. In the case of YAKGDDAS, the antigen binding call is reported as “no binding”. In the case of DEGGGDGA, the antigen binding call is reported as “no binding”. For DAGKSDWY, the antigen binding call was “no binding”. In the case of YAEESDVA, the antigen binding call is reported as “no binding”. In the case of DTGTGALV, the antigen binding call is reported as “no binding”. With YRAGGVGS the antigen binding call was “binds”. In the case of YRAGGYGY, the antigen binding call is reported as “binds”. With YRARGYVY the antigen binding call was “no binding”. In the case of YRARGAGY, the antigen binding call is reported as “binds”. YRARGSGY was tested, and the antigen binding call was “binds”. With DTKAADWY the antigen binding call was “no binding”. In the case of VKEGGDVV, the antigen binding call is reported as “no binding”. For YAGKDDWV, the antigen binding call was “no binding”. In the case of YGRTSAAV, the antigen binding call is reported as “no binding”. VEGTSSSV was tested, and the antigen binding call was “no binding”. YKRESSSV was tested, and the antigen binding call was “binds”. YERESAAV was tested, and the antigen binding call was “no binding”. For YKGKDSSV, the antigen binding call was “binds”. With YKRESAAV the antigen binding call was “binds”. With FEGGTDVV the antigen binding call was “no binding”. YKGRGAAF was tested, and the antigen binding call was “binds”. With YKGRGAGF the antigen binding call was “binds”. For YKGRGYGF, the antigen binding call was “no binding”. With YKGRGSAF the antigen binding call was “binds”. DAGRSDLV chain 1 R67H was tested, and the antigen binding call was “no binding”. With SAGEGDVY the antigen binding call was “no binding”. For FAKEGFWD, the antigen binding call was “no binding”. For VETRSSSV, the antigen binding call was “no binding”. In the case of VRTRSSGV, the antigen binding call is reported as “binds”. VRTRGSGV was tested, and the antigen binding call was “binds”. For VRERGDGV, the antigen binding call was “no binding”. In the case of VRTADVGV, the antigen binding call is reported as “no binding”. With VETEGSGV the antigen binding call was “no binding”. With DGGTNAGD the antigen binding call was “no binding”. DREEGSSA was tested, and the antigen binding call was “no binding”. In the case of YTTGGSSA, the antigen binding call is reported as “no binding”. In the case of DATGGSSV, the antigen binding call is reported as “no binding”. In the case of YREKGSSV, the antigen binding call is reported as “binds”. In the case of YREKGSSA, the antigen binding call is reported as “binds”. VAEKGSSA was tested, and the antigen binding call was “no binding”. With YRTGGSSV the antigen binding call was “binds”. YTEKGVGV was tested, and the antigen binding call was “no binding”. DTKRTAVA was tested, and the antigen binding call was “no binding”. In the case of ATTKSAGD, the antigen binding call is reported as “no binding”. For YRRGSVGV, the antigen binding call was “no binding”. YRRGGFGV was tested, and the antigen binding call was “binds”. In the case of YRRGGAGV, the antigen binding call is reported as “binds”. With DARGGFGV the antigen binding call was “no binding”. With YRRGGVGV the antigen binding call was “binds”. In the case of YRGKDVGV, the antigen binding call is reported as “binds”. For DREEGVGV, the antigen binding call was “no binding”. VEGGGDVV was tested, and the antigen binding call was “no binding”. In the case of SEEEGASV, the antigen binding call is reported as “no binding”. With YAARGAWD the antigen binding call was “no binding”. For YKAGGAWD, the antigen binding call was “binds”. YKARGAWD was tested, and the antigen binding call was “binds”. For DKEGGSLV, the antigen binding call was “no binding”. With SKERGSLV the antigen binding call was “no binding”. For YKGRGALY, the antigen binding call was “binds”. YKARGSLY was tested, and the antigen binding call was “binds”. For YKARGSLV, the antigen binding call was “binds”. In the case of YKGRGSLY, the antigen binding call is reported as “binds”. For YKGRAALY, the antigen binding call was “no binding”. ATGRADWA was tested, and the antigen binding call was “no binding”. With VTETGDSV the antigen binding call was “no binding”. In the case of YTGEDDVY, the antigen binding call is reported as “no binding”. For YRGKASGD, the antigen binding call was “binds”. In the case of YRGKAAGD, the antigen binding call is reported as “binds”. YAGKSAGD was tested, and the antigen binding call was “no binding”. In the case of YTGTSAGD, the antigen binding call is reported as “no binding”. In the case of FRRKDDWA, the antigen binding call is reported as “no binding”. FRRRGAWA was tested, and the antigen binding call was “binds”. YRRRGAWA was tested, and the antigen binding call was “binds”. YRRRGSWA was tested, and the antigen binding call was “binds”. For YRRRGYWA, the antigen binding call was “binds”. In the case of ATGEDDVY, the antigen binding call is reported as “no binding”. For DEGGTDGY, the antigen binding call was “no binding”. FARKGDGV was tested, and the antigen binding call was “no binding”. YRRRGDWA was tested, and the antigen binding call was “binds”. YRRRGVWA was tested, and the antigen binding call was “binds”. With YRREGDWA the antigen binding call was “no binding”. In the case of SARRGDWA, the antigen binding call is reported as “no binding”. In the case of DATGGDGV, the antigen binding call is reported as “no binding”. For FRRGGSAF, the antigen binding call was “binds”. In the case of FRRRGALD, the antigen binding call is reported as “binds”. FRRRGAVD was tested, and the antigen binding call was “binds”. FAGRGALD was tested, and the antigen binding call was “no binding”. FRRRGAAD was tested, and the antigen binding call was “binds”. For FARGGDAV, the antigen binding call was “no binding”. FARKSYGA was tested, and the antigen binding call was “no binding”. For AETKGDGV, the antigen binding call was “no binding”. YGTATFLV was tested, and the antigen binding call was “no binding”. With VRTKDFSY the antigen binding call was “no binding”. FGATSFSV was tested, and the antigen binding call was “no binding”. In the case of FAGGDYGS, the antigen binding call is reported as “no binding”. With DTAGDAVV the antigen binding call was “no binding”. With FRRRGSAD the antigen binding call was “binds”. In the case of DARGGSAD, the antigen binding call is reported as “no binding”. With FRRGGSAD the antigen binding call was “binds”. With FARGGSAD the antigen binding call was “no binding”. YRRRGSAD was tested, and the antigen binding call was “binds”. For YRAKGSVD, the antigen binding call was “binds”. For DRAGDSVD, the antigen binding call was “no binding”. With YRAGDSVD the antigen binding call was “binds”. With YRRKGSVD the antigen binding call was “binds”. In the case of YKGKGAVA, the antigen binding call is reported as “binds”. YAGTGAVA was tested, and the antigen binding call was “no binding”. In the case of FKGKGAVA, the antigen binding call is reported as “no binding”. SKGKGAVA was tested, and the antigen binding call was “no binding”. YKTGNDVA was tested, and the antigen binding call was “no binding”. FKGRGAVD was tested, and the antigen binding call was “binds”. In the case of YTTGGAVA, the antigen binding call is reported as “no binding”. YKTRSAVA was tested, and the antigen binding call was “binds”. In the case of VKGAGSVV, the antigen binding call is reported as “no binding”. In the case of YKGKGSVV, the antigen binding call is reported as “binds”. In the case of DTKAASWA, the antigen binding call is reported as “no binding”. In the case of FKAGGAVA, the antigen binding call is reported as “binds”. For FKGEGDVA, the antigen binding call was “no binding”. YKGKGSVA was tested, and the antigen binding call was “binds”. With AATGSAWA the antigen binding call was “no binding”. For DAARGAGD, the antigen binding call was “no binding”. In the case of DAGEAAGD, the antigen binding call is reported as “no binding”. For DRGEGAGD chain 1 G42D, the antigen binding call was “binds”. With VRGGSDVD the antigen binding call was “no binding”. With DRAGGAGD the antigen binding call was “binds”. FRGGSAVD was tested, and the antigen binding call was “binds”. In the case of DRTTNAGD, the antigen binding call is reported as “no binding”. In the case of DRGGSAGD, the antigen binding call is reported as “binds”. For DRGRDAGD, the antigen binding call was “no binding”. With DAGGGAGD the antigen binding call was “no binding”. DKGGAAGD was tested, and the antigen binding call was “no binding”. In the case of FAGRDVGV, the antigen binding call is reported as “no binding”. For SGKGGSAY, the antigen binding call was “no binding”. With FRGADFGD the antigen binding call was “no binding”. FRGGSAGD was tested, and the antigen binding call was “binds”. In the case of FTGGAAGD, the antigen binding call is reported as “no binding”. FRKGSAVD was tested, and the antigen binding call was “binds”. DAGGADAY was tested, and the antigen binding call was “no binding”. FTGGASGV chain 1 V111I was tested, and the antigen binding call was “no binding”. For YGGGGDVV, the antigen binding call was “no binding”. For YKGRGASV, the antigen binding call was “binds”. With VKGRGASV the antigen binding call was “binds”. YEGGGFSV was tested, and the antigen binding call was “no binding”. In the case of YKAGDVSV, the antigen binding call is reported as “no binding”. VKGRAFSV was tested, and the antigen binding call was “no binding”. In the case of YKAKGASV, the antigen binding call is reported as “binds”. With YGGGGASV the antigen binding call was “binds”. For VEGTSASV, the antigen binding call was “no binding”. For SEEGTDWY, the antigen binding call was “no binding”. DAGGAAAD was tested, and the antigen binding call was “no binding”. In the case of YEGTGAGA, the antigen binding call is reported as “no binding”. For YKGRSASV, the antigen binding call was “binds”. YAGRGASA was tested, and the antigen binding call was “no binding”. VKGRSFLV was tested, and the antigen binding call was “no binding”. In the case of VKGRSDWV, the antigen binding call is reported as “no binding”. FKRRSVGA was tested, and the antigen binding call was “no binding”. In the case of YKRRSASA, the antigen binding call is reported as “binds”. In the case of YKGRGASD, the antigen binding call is reported as “binds”. For YAGRGDSA, the antigen binding call was “no binding”. With YKGRGASA the antigen binding call was “binds”. VERGTYGV was tested, and the antigen binding call was “no binding”.
